Data from PubChem BioAssay AID1159580 (chemical genetic matrix, 2015).
“And” between values parts separate entries of the source, which are not always exact repeats. Identical values can stand only once. Hit rate of the full screen: of about 5,500 compounds, about 2,000 (36%) were called active. Not shown: some 18% with an inconclusive outcome. Cut-off read from the data, not from the text of the source: active = normalized growth mostly below about 0.91 (no sharp cut-off); inconclusive = no clear call, values can overlap the other calls; inactive = mostly above about 0.92. This is one part of the list.

Experiment: chemical genetic growth profiling, strain panel (AID 1159580);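 note: tested at 20 µM; growth read once vehicle control cultures reached saturation at 30 °C; 1 = growth at the plate median or of vehicle wells; lower values mean less growth of the strain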
Details: S. cerevisiae deletion strains, growth OD

Measured: normalized growth

COc1ccccc1OCCNCC(O)COc1cccc2[nH]c3ccccc3c12 (stereo unspecified)
inactive: locus YAL013W, strain DEP1, hits give low values 0.999 | locus YAL021C, strain ccr4, hits give low values 1.01 | locus YAL026C, strain drs2, hits give low values 1.01 | locus YAL030W, strain snc1, hits give low values 1.02 | locus YBR009C, strain hhf1, hits give low values 1.02 | locus YBR021W, strain FUR4, hits give low values 0.988 | locus YBR023C, strain chs3, hits give low values 1.01 | locus YBR171W, strain sec66, hits give low values 1.02 | locus YBR229C, strain ROT2, hits give low values 1 | locus YBR231C, strain swc5, hits give low values 0.993 | locus YBR279W, strain paf1, hits give low values 1 | locus YCL011C, strain gbp2, hits give low values 1.01 | locus YCL016C, strain dcc1, hits give low values 1.03 | locus YCL029C, strain bik1, hits give low values 1.02 | locus YCL069W, strain vba3, hits give low values 1.01 | locus YCR088W, strain abp1, hits give low values 1.04 | locus YDL005C, strain med2, hits give low values 1.02 | locus YDL035C, strain GPR1, hits give low values 0.98 | locus YDL040C, strain nat1, hits give low values 1.02 | locus YDL074C, strain BRE1, hits give low values 0.957 | locus YDL101C, strain DUN1, hits give low values 1.01 | locus YDL134C, strain PPH21, hits give low values 1 | locus YDL185W, strain tfp1, hits give low values 1.01 | locus YDL192W, strain arf1, hits give low values 1.02 | locus YDR001C, strain nth1, hits give low values 1.01 | locus YDR069C, strain doa4, hits give low values 1 | locus YDR101C, strain arx1, hits give low values 1.01 | locus YDR137W, strain rgp1, hits give low values 1.05 | locus YDR150W, strain NUM1, hits give low values 1 | locus YDR159W, strain sac3, hits give low values 1.04 | locus YDR162C, strain NBP2, hits give low values 0.974 | locus YDR195W, strain ref2 1 | locus YDR297W, strain sur2, hits give low values 1.01 | locus YDR318W, strain mcm21, hits give low values 1.01 | locus YDR334W, strain swr1, hits give low values 1.03 | locus YDR335W, strain msn5, hits give low values 1 | locus YDR388W, hits give low values 1.01 | locus YDR392W, strain spt3, hits give low values 1.01 | locus YDR502C, strain sam2, hits give low values 1 | locus YEL003W, strain gim4, hits give low values 1.02 | locus YEL037C, strain rad23, hits give low values 1 | locus YEL061C, strain CIN8 (second series), hits give low values 1 | locus YEL061C, strain CIN8, hits give low values 0.997 | locus YER015W, strain faa2, hits give low values 1.02 | locus YER016W, strain bim1, hits give low values 0.986 | locus YER110C, hits give low values 1.02 | locus YER111C, strain swi4, hits give low values 1.02 | locus YER155C, strain BEM2 (second series), hits give low values 1.02 | locus YER155C, strain BEM2, hits give low values 0.986 | locus YER167W, strain BCK2, hits give low values 1 | locus YFR010W, strain ubp6, hits give low values 1.02 | locus YGL078C, strain dbp3, hits give low values 1.02 | locus YGL086W, strain mad1, hits give low values 1.01 | locus YGL167C, strain pmr1, hits give low values 1.02 | locus YGL173C, strain kem1, hits give low values 1.03 | locus YGL227W, strain vid30, hits give low values 1.01 | locus YGL240W, strain doc1, hits give low values 1.02 | locus YGL248W, strain PDE1, hits give low values 1.01 | locus YGL253W, strain hxk2, hits give low values 1.02 | locus YGR078C, strain PAC10, hits give low values 0.968 | locus YGR135W, strain pre9, hits give low values 1.01 | locus YGR229C, strain SMI1, hits give low values 0.957 | locus YGR252W, strain gcn5, hits give low values 0.948 | locus YHR013C, strain ard1, hits give low values 1.03 | locus YHR027C, strain rpn1, hits give low values 0.994 | locus YHR030C, strain SLT2, hits give low values 1.01 and 0.992 | locus YHR079C, strain IRE1 (second series), hits give low values 1.02 | locus YHR079C, strain IRE1, hits give low values 0.999 | locus YHR094C, strain hxt1, hits give low values 1.01 | locus YHR129C, strain ARP1, hits give low values 1.01 | locus YHR142W, strain chs7, hits give low values 1.03 | locus YHR200W, strain rpn10, hits give low values 1.02 | locus YIL066C, strain RNR3, hits give low values 1 | locus YIL073C, strain SPO22, hits give low values 1.11 | locus YIL125W, strain kgd1, hits give low values 1.02 | locus YIR030C, strain dcg1, hits give low values 1.02 | locus YJL092W, strain hpr5, hits give low values 1.01 | locus YJL095W, strain BCK1 (second series), hits give low values 1.02 | locus YJL095W, strain BCK1, hits give low values 0.976 and 1.01 | locus YJL115W, strain asf1, hits give low values 1.01 | locus YJL129C, strain trk1, hits give low values 1.02 | locus YJL134W, strain LCB3, hits give low values 1 | locus YJL154C, strain vps35, hits give low values 1.01 | locus YJL164C, strain tpk1, hits give low values 1.02 | locus YJL166W, strain qcr8, hits give low values 1.03 | locus YJL168C, strain set2, hits give low values 1.01 | locus YJL187C, strain SWE1 (second series), hits give low values 1.01 | locus YJL187C, strain SWE1, hits give low values 1.01 | locus YJR043C, strain POL32, hits give low values 0.998 | locus YJR066W, strain TOR1, hits give low values 0.935 | locus YJR075W, strain HOC1, hits give low values 0.983
